Screening results: PubChem, The Scripps Research Institute Molecular Screening Center
TbREL1 primary: TbREL1 RNA ligase inhibitors, primary screen, biochemical, FRET fluorescence; RNA-editing ligase 1, mitochondrial (Trypanosoma brucei brucei), P86926; TbREL1 RNA ligation; inhibition, % at 9.66 µM; hit rate 0.49% among 89,000; AID 1117264, 2014;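 active means inhibition above the mean inhibition across all screened compounds plus 3 SD, cut at about 11% in these data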;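 further: 0% = plate median of test wells and 100% = NSC42067 control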
Target sequence (P86926 whole entry, looked up): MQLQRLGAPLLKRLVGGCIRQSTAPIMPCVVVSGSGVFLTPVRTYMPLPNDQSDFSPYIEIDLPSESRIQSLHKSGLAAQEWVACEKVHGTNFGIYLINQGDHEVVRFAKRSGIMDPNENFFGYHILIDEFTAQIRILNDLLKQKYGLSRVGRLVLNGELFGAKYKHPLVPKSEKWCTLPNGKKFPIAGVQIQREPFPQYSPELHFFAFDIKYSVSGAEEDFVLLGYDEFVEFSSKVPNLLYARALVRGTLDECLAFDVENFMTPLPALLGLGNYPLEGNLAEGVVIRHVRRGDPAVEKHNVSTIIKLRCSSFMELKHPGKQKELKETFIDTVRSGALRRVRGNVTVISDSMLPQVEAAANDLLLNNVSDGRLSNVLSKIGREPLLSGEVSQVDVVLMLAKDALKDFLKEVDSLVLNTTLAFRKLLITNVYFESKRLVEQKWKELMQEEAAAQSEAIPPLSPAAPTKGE
TbREL1 conf: TbREL1 RNA ligase inhibitors, confirmation, biochemical, FRET fluorescence, triplicate. TbREL1 RNA ligation. shares compounds with TbREL1 primary. inhibition, % at 9.66 µM. hit rate 37% among 390. AID 1117282, 2014;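 active means mean inhibition across replicates above a set limit taken from the earlier primary screen, cut at about 11% in these data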;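 further: 0% = REL1 with substrate and DMSO and 100% = REL1 plus control inhibitor NSC42067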
An asterisk follows results filed as active. Many of the other results were omitted from the sample, so hits are more common in it than they were.

SMILES	TbREL1 primary	others
COc1cccc(C(=O)NCCS(=O)(=O)NC(C)CCc2ccccc2)c1 (centres undefined)	14*	TbREL1 conf=11*
CCOC(=O)Cc1nc(N2CCN(C(=O)C3CCCO3)CC2)c2c(C)c(C(=O)OCC)sc2n1 (centres undefined)	-3
O=c1cc2oc3cc(O)c(O)cc3c(-c3ccccc3[N+](=O)[O-])c-2cc1O	21*	TbREL1 conf=26*
CC(C)c1ccc(NC(=O)Nc2nc(C(N)CCc3ccccc3)cs2)cc1 (centres undefined)	7
COc1ccc(C(=O)N[C@H]2CC[C@@]34CCCN3C(=O)CCC[C@H]4[C@H]2C)cc1	5
COC(=O)C1=C(C)N(Cc2ccccc2)C(=S)NC1c1cccc(Br)c1 (centres undefined)	-5
CSCCC(NC(=O)COc1ccccc1)C(=O)OCC(=O)c1ccccc1 (centres undefined)	-3
O=C(CN1CCN(S(=O)(=O)c2ccc(F)cc2)CC1)Nc1ccccc1C(=O)NC1CC1	-1
CN(CC(=O)Nc1cccc(F)c1)CC(=O)Nc1cccc2ccccc12	-1
CCCCNC(=O)O[C@H]1CC[C@@]23CCCN2C(=O)CCC[C@H]3[C@H]1CCC	3
O=C(NCC(c1ccccc1)c1ccccc1)[C@H](Cc1ccccc1)NC1(C(=O)NC2CCCCC2)CCOCC1	4
CCOc1ccccc1CNCc1ccc(C(=O)O)cc1	1
CCC(C)[C@H]1CN=C(N)N1CCc1cccc2ccccc12 (some centres undefined)	12*	TbREL1 conf=7
O=C(Nc1ccccc1)N1CCN(c2ccc(F)cc2)CC1	2
Cc1ccc(CN2CCCCC(NC(=O)c3ccc(COc4ccccc4)cc3)C2=O)cc1 (centres undefined)	-2
COc1cc2c(cc1OC)C(c1ccc(-c3ccc(Cl)cc3Cl)o1)=NCC2	6
CCn1c2ccccc2c2cc(NC(=O)COC(=O)c3cc(Cl)c(N)cc3OC)ccc21	12*	TbREL1 conf=8
Cc1ccc(NC(=O)C2CCCN2S(=O)(=O)c2cccnc2)cc1C (centres undefined)	5
Oc1cc2c(cc1O)[C@H]1c3ccc(O)c(O)c3OC[C@@]1(O)C2	21*	TbREL1 conf=62*
Cc1nn(-c2ccccc2)c2sc(C(=O)N3CCN(Cc4ccccc4)CC3)cc12	1
O=C(N/N=C/c1sc(N2CCOCC2)nc1-c1ccccc1)c1ccccc1O	3
COC(=O)[C@]12C[C@H](CC(=O)NCCC(C)C)C(=O)N(CCc3ccc(OC)c(OC)c3)C1=C[C@H](COCc1ccccc1)O[C@@H]2C	-2
CC(C)C(C)NC(=O)Cn1cnc2c(oc3ccccc32)c1=O (centres undefined)	2
COC(=O)C1=C(C)N(Cc2ccc(C(F)(F)F)cc2)C(=NCc2ccccc2C(F)(F)F)NC1c1ccccc1C(F)(F)F (centres undefined)	17*	TbREL1 conf=23*
CCc1ccc2nc(N(CCCN(C)C)C(=O)c3ccc(S(=O)(=O)N4CCCC4)cc3)sc2c1	10
SMILES	TbREL1 primary	others
O=C(O)COCc1nc2ccccc2s1	12*	TbREL1 conf=7
CCOc1ccc(N(CC(=O)Nc2c(C)n(C)n(-c3ccccc3)c2=O)S(=O)(=O)c2ccc3c(c2)N(C(=O)C2CCC2)CC3)cc1	2
Cc1onc(-c2ccccc2)c1-c1n[nH]c(=S)n1-c1ccccc1	26*	TbREL1 conf=-1
Cc1ccc(-n2nnnc2SCC(=O)c2c(N)n(C3CC3)c(=O)[nH]c2=O)cc1	1
NC(Cc1ccc(C(F)(F)F)cc1)c1csc(Nc2nncc3ccccc23)n1 (centres undefined)	10
COc1ccccc1-c1c(C)nn2c(N3CCC(C)CC3)cc(C)nc12	-1
O=C(Cc1cccs1)N/N=C\c1ccccc1	7
COc1cccc(C2NC(=S)N(Cc3ccccc3)C(C)=C2C(C)=O)c1 (centres undefined)	-3
O=C(c1ccc(F)cc1F)N(Cc1ccccn1)CC1CCCO1 (centres undefined)	1
O=C(CN1C(=O)c2ccccc2C1=O)Nc1cc([N+](=O)[O-])ccc1O	0
O=C(NCc1cccc2ccccc12)C1CCCN(c2nc3ccccc3o2)C1 (centres undefined)	-1
COC(=O)C1=C(C)N(Cc2ccc(F)cc2)C(=S)NC1c1cccc(OC)c1 (centres undefined)	-6
CCC(CC)NC(=O)O[C@H]1CC[C@@]23CCCN2C(=O)CCC[C@H]3[C@H]1C	-4
COc1ccc(NC(=O)OCCN2CCCC23CCC(c2ccccc2)CC3)cc1 (centres undefined)	0
O=C(CSc1nnc(COc2ccccc2)n1-c1ccccc1)Nc1ccc(S(=O)(=O)Nc2nccs2)cc1	-6
CCOc1ccc(C(=O)N2CCn3c2nc2ccccc23)cc1	0
COc1cc(NC(=O)c2ccccn2)ccc1NC(=O)c1ccccc1Cl	1
COc1ccc(-n2nnc3c(=O)n(CC(=O)N4CCCC4)cnc32)cc1	2
Oc1ccc(Nc2ccccc2F)c2cccnc12	17*	TbREL1 conf=-9
CCC[C@H]1[C@@H](NC(=O)C2CCC2)CC[C@@]23CCCN2C(=O)CCC[C@@H]13	2
S=c1[nH]nc(-c2cc(-c3ccccc3)n[nH]2)n1N=Cc1c[nH]c2ccccc12	-7
O=C(CSc1nnc(-c2cccnc2)n1Cc1ccco1)Nc1cc(Cl)ccc1F	-1
COc1ccc(CC(=O)Nc2ccc(C)cc2S(=O)(=O)N2CCOCC2)cc1OC	-1
COC(=O)C1=C(C)N(Cc2ccccc2C(F)(F)F)C(=NCC2CC2)NC1c1ccc(F)cc1 (centres undefined)	12*	TbREL1 conf=11*
